Columns and labels:
Experiment in all cases: growth AUC relative to DMSO control (median of replicates) (fraction); higher = more growth (less inhibition), active = hit call of the paper
Conditions in all cases: 20 µM; 24 h;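 active = AUC reduced over 20% with Padj below 0.05 in at least 2 of 3 replicates; inactive = otherwise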
Akkermansia muciniphila = test system: Akkermansia muciniphila
Procedure, shortened: (§1)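 Hourly OD600 readings over 24 h tracked anaerobic gut bacterial monocultures grown at 37 °C in mGAM from OD600 0.05 with 20 µM compound (1% DMSO). After the minimum OD was set to 0, area under the growth curve was normalised to the plate median of solvent-only wells, or to row and column medians on the industrial chemical plate. Values are medians of three biological replicates grown on separate days.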

Bacteroides caccae = test system: Bacteroides caccae
Procedure, shortened: as §1

Bacteroides clarus = test system: Bacteroides clarus
Procedure, shortened: as §1

Bacteroides dorei = test system: Bacteroides dorei
Procedure, shortened: as §1

Bacteroides stercoris = test system: Bacteroides stercoris
Procedure, shortened: as §1

[1] = test system: Bacteroides thetaiotaomicron
Procedure, shortened: as §1

Bacteroides uniformis = test system: Bacteroides uniformis
Procedure, shortened: as §1

[2] = test system: Bifidobacterium longum subsp. longum
Procedure, shortened: as §1

Clostridium difficile = test system: Clostridium difficile
Procedure, shortened: as §1

Collinsella aerofaciens = test system: Collinsella aerofaciens
Procedure, shortened: as §1

Measured: growth AUC

CS(=O)(=O)c1ccc(C(=O)C2C(=O)CCCC2=O)c([N+](=O)[O-])c1
inactive: Akkermansia muciniphila 0.895 | Bacteroides caccae 0.986 | Bacteroides clarus 0.946 | Bacteroides dorei 0.977 | Bacteroides stercoris 0.979 | [1] 0.972 | Bacteroides uniformis 0.965 | [2] 0.965 | Clostridium difficile 0.986 | Collinsella aerofaciens 0.972

Clc1nc(Cl)nc(Nc2ccccc2Cl)n1
inactive: Akkermansia muciniphila 1.04 | Bacteroides caccae 1.02 | Bacteroides clarus 0.962 | Bacteroides dorei 1.02 | Bacteroides stercoris 1.07 | [1] 0.995 | Bacteroides uniformis 0.997 | [2] 1.01 | Clostridium difficile 1.03 | Collinsella aerofaciens 1.01

O=C(O)c1cc(Oc2ccc(C(F)(F)F)cc2Cl)ccc1[N+](=O)[O-]
inactive: Akkermansia muciniphila 1.01 | Bacteroides caccae 1.04 | Bacteroides clarus 0.925 | Bacteroides dorei 0.916 | Bacteroides stercoris 0.84 | [1] 1.02 | Bacteroides uniformis 0.985 | [2] 1.06 | Clostridium difficile 0.966 | Collinsella aerofaciens 0.956

c1nc[n]([Sn]([CH]2CCCCC2)([CH]2CCCCC2)[CH]2CCCCC2)n1
inactive: Akkermansia muciniphila 1.02 | Bacteroides caccae 0.997 | Bacteroides clarus 0.86 | Bacteroides dorei 0.939 | Bacteroides stercoris 0.935 | [1] 0.955 | Bacteroides uniformis 0.901 | [2] 0.506 | Clostridium difficile 0.951 | Collinsella aerofaciens 0.814

Fc1ccc(Oc2ccnc3cc(Cl)cc(Cl)c23)cc1
inactive: Akkermansia muciniphila 0.94 | Bacteroides caccae 0.899 | Bacteroides clarus 0.918 | Bacteroides dorei 1.05 | Bacteroides stercoris 0.806 | [1] 0.887 | Bacteroides uniformis 0.875 | [2] 0.905 | Clostridium difficile 1.08 | Collinsella aerofaciens 0.967

COC(=O)C(C)N(C(=O)Cc1ccccc1)c1c(C)cccc1C (stereo not given)
inactive: Akkermansia muciniphila 0.959 | Bacteroides caccae 0.985 | Bacteroides clarus 0.957 | Bacteroides dorei 0.99 | Bacteroides stercoris 0.954 | [1] 0.956 | Bacteroides uniformis 0.878 | [2] 1.02 | Clostridium difficile 0.977 | Collinsella aerofaciens 1.02

CC(C)(C)C(O)C(Cc1ccc(Cl)cc1Cl)n1cncn1 (mixture of isomers)
inactive: Akkermansia muciniphila 1.11 | Bacteroides caccae 0.923 | Bacteroides clarus 0.969 | Bacteroides dorei 0.889 | Bacteroides stercoris 0.868 | [1] 0.921 | Bacteroides uniformis 0.932 | [2] 1.04 | Clostridium difficile 1.01 | Collinsella aerofaciens 0.936
